Data reported in the supplement of paper PMC11732987, “Enantioselective OTUD7B fragment discovery through chemoproteomics screening and high-throughput optimisation” (Communications Chemistry, 2025).

How the values were obtained:
Test in all cases: log2 ratio of Biotin-Ahx-Ub-VS probe labelling (fragment/DMSO); higher = less target engagement (more negative = stronger competition), active = hit call of the paper (q ≤ 0.05, log2 ratio ≤ -1)
Settings in all cases: compound concentration: 200 uM; treatment time: 3 h
USP34 = USP34 (UniProt Q70CQ2)
Outline: (§1)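 Triplicate samples of HEK293T lysate, 495 µg each, received fragment at 200 µM or vehicle for 3 h, followed by Biotin-Ahx-Ub-VS (0.5 µM final) for 1 h. After NeutrAvidin enrichment of labelled DUBs and LysC/trypsin digestion, peptides were run by diaPASEF LC-MS/MS. The values are average log2 fragment/vehicle ratios from global-median-normalised Spectronaut label-free quantities, tested by unpaired t-test on proteins having ≥2 unique peptides.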

USP36 = molecular target: T1, USP36 (UniProt Q9P275)
T1 sequence (whole entry): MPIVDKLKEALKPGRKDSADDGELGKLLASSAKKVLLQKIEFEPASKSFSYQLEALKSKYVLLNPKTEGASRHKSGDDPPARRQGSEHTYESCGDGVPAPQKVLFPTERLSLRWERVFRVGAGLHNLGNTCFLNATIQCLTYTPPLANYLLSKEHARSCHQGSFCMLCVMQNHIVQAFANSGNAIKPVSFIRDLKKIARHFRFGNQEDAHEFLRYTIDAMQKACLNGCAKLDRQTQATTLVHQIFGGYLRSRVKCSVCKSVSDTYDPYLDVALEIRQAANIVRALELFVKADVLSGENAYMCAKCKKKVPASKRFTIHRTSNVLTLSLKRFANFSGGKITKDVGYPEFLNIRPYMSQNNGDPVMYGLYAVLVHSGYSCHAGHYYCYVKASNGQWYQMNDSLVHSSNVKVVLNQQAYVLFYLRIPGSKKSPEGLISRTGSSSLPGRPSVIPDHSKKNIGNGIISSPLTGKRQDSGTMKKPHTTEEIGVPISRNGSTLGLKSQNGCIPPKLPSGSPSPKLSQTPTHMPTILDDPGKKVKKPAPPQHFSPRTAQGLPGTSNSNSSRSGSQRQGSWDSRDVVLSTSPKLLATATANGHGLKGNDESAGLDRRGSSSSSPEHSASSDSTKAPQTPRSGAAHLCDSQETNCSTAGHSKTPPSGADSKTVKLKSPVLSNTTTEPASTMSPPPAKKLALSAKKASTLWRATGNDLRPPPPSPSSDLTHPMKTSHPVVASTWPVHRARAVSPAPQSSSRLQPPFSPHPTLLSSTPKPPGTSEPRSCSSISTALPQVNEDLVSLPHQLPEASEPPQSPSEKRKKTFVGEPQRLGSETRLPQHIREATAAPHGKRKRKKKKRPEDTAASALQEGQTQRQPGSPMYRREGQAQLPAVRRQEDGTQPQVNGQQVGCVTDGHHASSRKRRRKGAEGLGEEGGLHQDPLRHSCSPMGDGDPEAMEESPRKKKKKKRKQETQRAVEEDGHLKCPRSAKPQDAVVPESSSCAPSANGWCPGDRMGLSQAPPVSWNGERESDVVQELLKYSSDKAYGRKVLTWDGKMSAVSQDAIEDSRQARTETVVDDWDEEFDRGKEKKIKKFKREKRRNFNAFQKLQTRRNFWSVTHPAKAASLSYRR
Outline: as §1

USP38 = molecular target: T2, USP38 (UniProt Q8NB14)
T2 sequence (whole entry): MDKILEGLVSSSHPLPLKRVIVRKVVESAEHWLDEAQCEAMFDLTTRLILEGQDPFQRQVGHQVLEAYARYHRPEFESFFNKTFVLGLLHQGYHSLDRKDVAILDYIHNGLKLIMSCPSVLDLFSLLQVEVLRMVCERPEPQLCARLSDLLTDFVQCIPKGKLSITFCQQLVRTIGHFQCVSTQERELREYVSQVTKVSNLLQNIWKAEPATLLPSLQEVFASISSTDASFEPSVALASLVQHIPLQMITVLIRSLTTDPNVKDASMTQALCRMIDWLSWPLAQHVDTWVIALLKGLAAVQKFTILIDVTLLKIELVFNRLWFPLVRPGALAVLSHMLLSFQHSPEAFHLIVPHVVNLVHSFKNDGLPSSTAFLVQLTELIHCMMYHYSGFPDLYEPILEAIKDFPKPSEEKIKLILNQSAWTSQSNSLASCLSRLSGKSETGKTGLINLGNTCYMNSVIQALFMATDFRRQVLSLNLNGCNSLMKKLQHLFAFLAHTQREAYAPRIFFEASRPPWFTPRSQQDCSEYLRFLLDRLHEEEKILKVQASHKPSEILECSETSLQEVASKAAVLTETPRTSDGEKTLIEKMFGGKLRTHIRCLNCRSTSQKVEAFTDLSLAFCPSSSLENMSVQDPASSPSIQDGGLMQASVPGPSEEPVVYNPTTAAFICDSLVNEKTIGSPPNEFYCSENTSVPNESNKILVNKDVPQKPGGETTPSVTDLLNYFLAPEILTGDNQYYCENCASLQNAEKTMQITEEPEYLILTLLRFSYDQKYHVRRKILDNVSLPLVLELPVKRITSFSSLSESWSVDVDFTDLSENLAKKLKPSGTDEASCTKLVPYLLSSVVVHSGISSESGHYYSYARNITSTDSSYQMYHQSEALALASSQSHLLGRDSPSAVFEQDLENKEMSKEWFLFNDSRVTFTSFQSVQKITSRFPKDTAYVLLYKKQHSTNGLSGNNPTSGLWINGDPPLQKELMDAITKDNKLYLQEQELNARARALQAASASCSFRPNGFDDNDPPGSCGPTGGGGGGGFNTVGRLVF
Outline: as §1

USP39 = molecular target: T3, USP39 (UniProt Q53GS9)
T3 sequence (whole entry): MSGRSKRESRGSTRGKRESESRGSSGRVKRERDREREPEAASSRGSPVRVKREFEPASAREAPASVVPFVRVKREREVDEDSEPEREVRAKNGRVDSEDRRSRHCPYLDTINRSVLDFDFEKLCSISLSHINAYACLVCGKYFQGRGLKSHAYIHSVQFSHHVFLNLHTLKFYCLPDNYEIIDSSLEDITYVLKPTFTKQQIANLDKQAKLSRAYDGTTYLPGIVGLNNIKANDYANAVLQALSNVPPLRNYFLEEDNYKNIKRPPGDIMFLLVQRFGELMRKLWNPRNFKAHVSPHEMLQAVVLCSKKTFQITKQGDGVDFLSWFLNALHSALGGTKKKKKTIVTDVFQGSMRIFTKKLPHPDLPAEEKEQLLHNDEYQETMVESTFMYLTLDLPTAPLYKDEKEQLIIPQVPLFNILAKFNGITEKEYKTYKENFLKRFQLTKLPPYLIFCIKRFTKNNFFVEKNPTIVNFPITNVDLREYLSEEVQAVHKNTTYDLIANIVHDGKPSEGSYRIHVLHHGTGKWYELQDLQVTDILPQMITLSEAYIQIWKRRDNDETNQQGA
Outline: as §1

USP4 = molecular target: T4, USP4 (UniProt Q13107)
T4 sequence (whole entry): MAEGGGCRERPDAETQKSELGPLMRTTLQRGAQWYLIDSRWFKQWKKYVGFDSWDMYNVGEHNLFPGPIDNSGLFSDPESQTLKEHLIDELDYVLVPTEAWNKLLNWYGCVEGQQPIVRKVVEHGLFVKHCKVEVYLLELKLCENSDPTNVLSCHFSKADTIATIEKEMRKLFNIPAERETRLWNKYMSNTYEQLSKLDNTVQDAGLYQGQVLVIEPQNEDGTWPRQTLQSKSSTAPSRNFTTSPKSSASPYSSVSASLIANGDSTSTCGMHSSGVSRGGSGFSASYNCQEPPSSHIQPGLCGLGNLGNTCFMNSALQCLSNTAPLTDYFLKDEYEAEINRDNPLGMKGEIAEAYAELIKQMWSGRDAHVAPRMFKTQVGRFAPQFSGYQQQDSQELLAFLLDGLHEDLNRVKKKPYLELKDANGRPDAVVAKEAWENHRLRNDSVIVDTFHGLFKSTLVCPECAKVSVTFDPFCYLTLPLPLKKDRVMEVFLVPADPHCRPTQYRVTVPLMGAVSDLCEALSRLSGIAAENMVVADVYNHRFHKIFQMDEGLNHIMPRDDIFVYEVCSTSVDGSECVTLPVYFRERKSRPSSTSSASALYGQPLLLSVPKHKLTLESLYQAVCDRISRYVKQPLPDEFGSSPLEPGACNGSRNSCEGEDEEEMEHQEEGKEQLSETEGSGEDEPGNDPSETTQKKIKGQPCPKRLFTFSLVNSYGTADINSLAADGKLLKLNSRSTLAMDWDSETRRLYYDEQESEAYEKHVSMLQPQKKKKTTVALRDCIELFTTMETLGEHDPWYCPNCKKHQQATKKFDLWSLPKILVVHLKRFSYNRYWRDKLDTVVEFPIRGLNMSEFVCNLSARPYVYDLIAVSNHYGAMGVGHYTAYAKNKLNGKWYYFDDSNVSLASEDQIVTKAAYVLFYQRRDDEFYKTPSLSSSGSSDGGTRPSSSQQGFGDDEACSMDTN
Outline: as §1

Measured: log2 ratio of Biotin-Ahx-Ub-VS probe labelling

Chain of USP34 (Q70CQ2 whole entry, the tested form may be a part): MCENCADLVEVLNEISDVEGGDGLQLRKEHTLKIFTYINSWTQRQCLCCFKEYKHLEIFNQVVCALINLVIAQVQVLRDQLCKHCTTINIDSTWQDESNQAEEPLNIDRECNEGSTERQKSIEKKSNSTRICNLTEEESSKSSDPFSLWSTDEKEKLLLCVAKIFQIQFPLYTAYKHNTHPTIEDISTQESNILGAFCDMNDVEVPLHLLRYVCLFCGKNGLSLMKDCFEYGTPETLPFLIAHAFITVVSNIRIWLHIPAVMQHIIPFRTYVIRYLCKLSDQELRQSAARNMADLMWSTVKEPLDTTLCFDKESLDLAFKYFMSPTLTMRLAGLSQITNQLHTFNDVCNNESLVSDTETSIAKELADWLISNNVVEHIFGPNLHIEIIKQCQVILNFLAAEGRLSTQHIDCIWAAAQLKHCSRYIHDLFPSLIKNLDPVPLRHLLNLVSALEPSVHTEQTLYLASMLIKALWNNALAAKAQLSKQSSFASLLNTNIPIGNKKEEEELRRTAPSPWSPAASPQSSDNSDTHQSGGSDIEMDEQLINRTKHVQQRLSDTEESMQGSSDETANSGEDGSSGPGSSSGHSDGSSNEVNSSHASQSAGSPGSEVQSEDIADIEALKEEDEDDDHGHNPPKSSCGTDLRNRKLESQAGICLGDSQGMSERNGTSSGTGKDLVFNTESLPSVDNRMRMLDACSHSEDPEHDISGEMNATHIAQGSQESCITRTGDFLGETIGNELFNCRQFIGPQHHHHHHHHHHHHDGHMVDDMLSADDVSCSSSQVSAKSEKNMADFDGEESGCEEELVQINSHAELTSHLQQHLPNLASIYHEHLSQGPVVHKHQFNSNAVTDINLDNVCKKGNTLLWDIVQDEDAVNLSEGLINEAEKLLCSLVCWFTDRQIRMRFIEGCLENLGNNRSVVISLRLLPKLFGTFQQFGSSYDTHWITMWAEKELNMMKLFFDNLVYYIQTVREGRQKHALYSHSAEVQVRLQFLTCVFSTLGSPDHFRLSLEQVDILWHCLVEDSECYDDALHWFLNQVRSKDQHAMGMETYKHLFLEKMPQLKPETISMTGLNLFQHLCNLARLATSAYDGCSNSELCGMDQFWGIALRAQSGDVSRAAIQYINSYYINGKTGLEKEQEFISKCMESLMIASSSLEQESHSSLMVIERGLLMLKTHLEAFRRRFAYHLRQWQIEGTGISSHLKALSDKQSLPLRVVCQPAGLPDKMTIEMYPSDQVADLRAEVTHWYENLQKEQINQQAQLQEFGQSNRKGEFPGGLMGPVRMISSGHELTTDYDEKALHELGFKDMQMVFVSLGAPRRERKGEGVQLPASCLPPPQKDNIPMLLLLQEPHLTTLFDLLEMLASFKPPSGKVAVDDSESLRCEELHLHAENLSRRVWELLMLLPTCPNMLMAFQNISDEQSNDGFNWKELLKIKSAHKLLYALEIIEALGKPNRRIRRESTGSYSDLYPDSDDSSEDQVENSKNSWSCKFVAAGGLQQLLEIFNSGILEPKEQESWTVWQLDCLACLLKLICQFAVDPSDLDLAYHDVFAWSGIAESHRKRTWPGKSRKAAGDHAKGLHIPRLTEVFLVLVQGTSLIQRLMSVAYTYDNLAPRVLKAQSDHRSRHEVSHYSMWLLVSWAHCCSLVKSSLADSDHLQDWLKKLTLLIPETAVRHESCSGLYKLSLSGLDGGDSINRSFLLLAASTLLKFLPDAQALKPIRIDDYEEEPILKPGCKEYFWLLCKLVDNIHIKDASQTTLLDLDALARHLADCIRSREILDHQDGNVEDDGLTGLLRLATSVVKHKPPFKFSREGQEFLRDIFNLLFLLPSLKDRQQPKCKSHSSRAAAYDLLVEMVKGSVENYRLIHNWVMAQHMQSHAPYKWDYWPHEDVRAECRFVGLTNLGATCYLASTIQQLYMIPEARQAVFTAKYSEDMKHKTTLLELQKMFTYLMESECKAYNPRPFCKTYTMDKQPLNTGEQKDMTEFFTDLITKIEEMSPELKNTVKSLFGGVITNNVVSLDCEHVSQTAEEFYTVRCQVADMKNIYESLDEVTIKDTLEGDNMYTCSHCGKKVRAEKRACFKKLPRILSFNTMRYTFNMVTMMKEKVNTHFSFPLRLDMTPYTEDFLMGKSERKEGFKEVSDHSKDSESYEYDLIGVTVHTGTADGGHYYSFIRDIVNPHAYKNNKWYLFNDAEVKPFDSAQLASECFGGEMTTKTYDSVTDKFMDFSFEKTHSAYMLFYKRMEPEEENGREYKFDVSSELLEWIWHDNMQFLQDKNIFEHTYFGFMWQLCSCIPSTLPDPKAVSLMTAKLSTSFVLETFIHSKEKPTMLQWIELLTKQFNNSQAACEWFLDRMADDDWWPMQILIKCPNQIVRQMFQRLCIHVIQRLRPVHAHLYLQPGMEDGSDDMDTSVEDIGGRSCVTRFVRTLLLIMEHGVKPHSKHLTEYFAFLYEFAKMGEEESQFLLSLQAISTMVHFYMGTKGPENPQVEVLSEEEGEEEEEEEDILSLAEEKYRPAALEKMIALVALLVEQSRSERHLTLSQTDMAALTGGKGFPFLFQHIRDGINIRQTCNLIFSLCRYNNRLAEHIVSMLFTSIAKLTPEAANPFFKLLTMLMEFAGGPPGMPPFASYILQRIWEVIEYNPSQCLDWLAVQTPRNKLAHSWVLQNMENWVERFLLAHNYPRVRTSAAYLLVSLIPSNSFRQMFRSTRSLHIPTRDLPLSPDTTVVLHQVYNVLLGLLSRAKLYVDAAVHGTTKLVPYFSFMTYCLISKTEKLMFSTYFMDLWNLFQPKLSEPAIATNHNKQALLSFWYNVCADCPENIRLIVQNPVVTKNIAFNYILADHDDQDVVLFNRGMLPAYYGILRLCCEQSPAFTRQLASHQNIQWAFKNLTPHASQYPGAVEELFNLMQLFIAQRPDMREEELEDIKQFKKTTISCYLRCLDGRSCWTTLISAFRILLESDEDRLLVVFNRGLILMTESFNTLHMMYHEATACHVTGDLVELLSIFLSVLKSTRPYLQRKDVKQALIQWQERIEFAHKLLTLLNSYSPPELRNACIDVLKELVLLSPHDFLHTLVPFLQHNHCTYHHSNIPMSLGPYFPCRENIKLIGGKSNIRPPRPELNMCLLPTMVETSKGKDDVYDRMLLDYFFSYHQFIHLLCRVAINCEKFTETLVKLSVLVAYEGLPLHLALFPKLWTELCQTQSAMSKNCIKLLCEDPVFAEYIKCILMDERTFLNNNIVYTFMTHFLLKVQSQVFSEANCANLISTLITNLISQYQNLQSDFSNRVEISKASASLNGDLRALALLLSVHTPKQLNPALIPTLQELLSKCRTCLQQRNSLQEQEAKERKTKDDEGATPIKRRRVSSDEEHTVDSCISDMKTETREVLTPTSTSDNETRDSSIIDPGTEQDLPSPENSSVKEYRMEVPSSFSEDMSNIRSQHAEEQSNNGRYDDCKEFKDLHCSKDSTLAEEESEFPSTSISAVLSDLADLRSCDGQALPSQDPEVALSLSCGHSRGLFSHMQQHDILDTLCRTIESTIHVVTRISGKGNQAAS

Cc1cc(C2CCCN2C(=O)CCl)nn1C.Cl (stereo not given)
inactive: USP34 -0.179 | USP36 -0.0531 | USP38 -0.227 | USP39 -0.281 | USP4 -0.154
